Bioassay records deposited in PubChem BioAssay by several laboratories.
Shown are actives, neighbours in structure and some others; about 1.7% of the full set was active somewhere.
PLK1 kinase inh – PLK1 (human) kinase inhibition; P53350; recombinant PLK1 kinase, TR-FRET peptide phosphorylation; inhibition, % at 10 µM; 97,000 tested, 0.53% active;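 active = inhibition of 50% or more in the single-concentration screen; inactive = inhibition below 50%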;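 note: 0% = DMSO max control and 100% = H-89 dihydrochloride min control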
PLK1 PBD inh – inhibitors of human Plk1 polo box domain binding. P53350. Plk1 PBD phosphopeptide binding, fluorescence polarization. inhibition, %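 (tested at about 20 µM)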. 97,000 tested, 0.13% active. AID 693; in the data active = inhibition above about 34%, passing the limit was not always enough
Pyk2 oligo antag – Pyk2 (human) oligomerization antagonism. Q14289. Q293 cells, Pyk2 FERM NanoBiT luminescence; active compounds read low. z-score (the deposit names both 25 µM and 10 µM). 99,000 tested, 0.83% active;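 active = Z-score of -3 or lower, scaled per plate to the spread of control and sample wells; inactive = z-score above -3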;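 note: negative z-score means lost luminescence so less FERM oligomerization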
PTPN22 act – activators of human LYP (PTPN22) phosphatase; Q9Y2R2; recombinant LYP, DiFMUP fluorescence; 0 = plate median, 100 = signal doubled; activation, % at 2 µM; 96,000 tested, 0.11% active;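 active = activation at 2 µM above a set limit, the mean plus 5 SD, cut at about 37% in these data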
LYP inh 2 – blocks human PTPN22 phosphatase activity; Q9Y2R2; 96,000 tested, 0.21% active; recombinant LYP catalytic domain, DiFMUP fluorescence; inhibition, % at 2 µM; AID 640;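 active = inhibition at 2 µM at or above a set limit, the screen mean plus 3 SD, cut at about 24% in these data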;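 note: 0% = DMSO with enzyme and 100% = enzyme fully blocked by orthovanadate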
PLK1 confirm – confirmation of human PLK1 kinase inhibitors. AID 744. shares compounds with PLK1 kinase inh. inhibition, % at 10 µM. recombinant PLK1 kinase, TR-FRET peptide phosphorylation. 210 tested, 20% active;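 active = inhibition at or above 50% in each of two repeat confirmation tests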;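 note: 0% = DMSO max control and 100% = H-89 kinase-blocked min control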
Plk1 interf – interferes with the Plk1 assay readout, not true inhibition; shares compounds with PLK1 kinase inh; inhibition (interference), % at 10 µM; Plk1 TR-FRET assay interference, compound added post-reaction; 210 tested, under 10 active;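 active = both duplicate runs show 50% or greater inhibition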;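 note: 0% = DMSO max control and 100% = H-89 min control inhibited reaction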
The depositor's hits bear a star.

`Cc1[nH]n(-c2ccccc2)c(=O)c1C(C[N+](=O)[O-])c1ccc(Br)cc1` (stereo not given) gave PLK1 kinase inh 100.8*, PLK1 PBD inh 1.7, Pyk2 oligo antag -1.28, PTPN22 act -18.1, LYP inh 2 16.7, PLK1 confirm -6.2 and Plk1 interf -49.1.
Cc1nn(-c2ccc(F)cc2)c2nc(N)c(C#N)c(-c3cccs3)c12 was read as PLK1 kinase inh -10.1, PLK1 PBD inh 27.9, Pyk2 oligo antag -2.7, PTPN22 act 4.0 and LYP inh 2 -8.4.
`COCc1cc(C)nc(SCC(=O)Nc2cccc(C)c2C)c1C#N` gave PLK1 kinase inh -4.9, PLK1 PBD inh -6.6, Pyk2 oligo antag 1.38, PTPN22 act 2.0 and LYP inh 2 -1.1.
Cc1ccc(-n2nnnc2SC(C)C(=O)Nc2ccc(Cl)cn2)cc1 (stereo not given) was read as Pyk2 oligo antag -2.08.
`COC(=O)c1ccccc1OCC(=O)N1CCN(c2ccc(OC)cc2)CC1` gave PLK1 kinase inh -6.4, PLK1 PBD inh -4.3, Pyk2 oligo antag 0.41, PTPN22 act 0.2 and LYP inh 2 3.9.
For COC(=O)c1sc2nc(CSc3nc4ccc(C)cc4[nH]3)[nH]c(=O)c2c1C the results were PLK1 kinase inh 71.4*, PLK1 PBD inh -9.0, Pyk2 oligo antag 1.59, PTPN22 act 9.8, LYP inh 2 -7.5, PLK1 confirm 42.5 and Plk1 interf -42.6.
For Cc1sc2ncn(CC(=O)OC(C)C)c(=O)c2c1C the results were PLK1 kinase inh 4.8, PLK1 PBD inh 12.8, PTPN22 act 2.4 and LYP inh 2 -6.8.
Screening COc1ccc(-n2cnnc2SCC(=O)c2ccc(S(=O)(=O)N3CCOCC3)cc2)cc1 returned Pyk2 oligo antag 0.59.
CCOc1ccc(N2Nc3n[nH]c(N)c3N2)cc1 was read as PLK1 kinase inh 78.4*, PLK1 PBD inh -2.9, Pyk2 oligo antag -1.75, PTPN22 act -0.4, LYP inh 2 1.3, PLK1 confirm 68.2* and Plk1 interf -51.5.
COc1ccccc1C1/C(=C(/O)c2ccccc2)C(=O)C(=O)N1CC(C)O (stereo not given) was read as PLK1 kinase inh -4.0, PLK1 PBD inh 5.8, Pyk2 oligo antag -0.8, PTPN22 act -1.4 and LYP inh 2 -0.7.
Screening COc1cc2c(cc1OC)CN(CC(=O)Nc1ccccc1C#N)CC2 returned PLK1 kinase inh -12.0, PLK1 PBD inh 2.4, Pyk2 oligo antag -1.52, PTPN22 act 0.5 and LYP inh 2 0.5.
`Cc1ncc([N+](=O)[O-])n1CCOC(=O)Nc1ccc(Cl)c(Cl)c1` gave PLK1 kinase inh 84.5*, PLK1 PBD inh 9.8, Pyk2 oligo antag -0.27, PTPN22 act 0.0, LYP inh 2 5.0, PLK1 confirm 70.8* and Plk1 interf -55.4.
CCOc1ccc(C(=O)C2CCN(CC(=O)Nc3ccccc3N3CCOCC3)CC2)cc1 was read as PLK1 kinase inh -7.7, PLK1 PBD inh -1.4, Pyk2 oligo antag -2.23, PTPN22 act 2.1 and LYP inh 2 -1.4.
Cc1cc(C(C#N)c2cccc(Cl)c2)n2ncnc2n1 (stereo not given) was read as PLK1 kinase inh 71.0*, PLK1 PBD inh 25.6, Pyk2 oligo antag -2.19, PTPN22 act -2.7, LYP inh 2 4.4, PLK1 confirm 62.9* and Plk1 interf -55.3.
`O=C(CCC1CCCC1)N1CCN(C(=O)c2cccnc2)CC1` gave PLK1 kinase inh -5.4, PLK1 PBD inh 7.7, Pyk2 oligo antag 0.11, PTPN22 act 2.6 and LYP inh 2 -5.5.
Screening CC1Cc2nc(SCC(=O)Nc3nccs3)n(C)c(=O)c2S1 (stereo not given) returned PLK1 kinase inh 73.0*, PLK1 PBD inh 6.8, PTPN22 act -1.3, LYP inh 2 0.2, PLK1 confirm 63.9* and Plk1 interf -49.7.
`Cn1ncc(Cl)c1C(=O)Nc1ccc(Cl)cn1` gave PLK1 kinase inh -9.6, PLK1 PBD inh 9.2, Pyk2 oligo antag 0.88, PTPN22 act -4.2 and LYP inh 2 3.7.
CC(C)n1c(SCc2ccccc2F)nc2c1c(=O)n(C)c(=O)n2C was read as PLK1 kinase inh 77.8*, PLK1 PBD inh -19.4, PLK1 confirm -9.8 and Plk1 interf -60.6.
For CCCCNCc1cc(Br)c(OCC(=O)N2CCOCC2)c(OC)c1 the results were PLK1 kinase inh 125.5*, PLK1 PBD inh 18.6, Pyk2 oligo antag -0.02, PTPN22 act -0.4, LYP inh 2 5.0, PLK1 confirm -6.4 and Plk1 interf -49.3.
For O=C(COC(=O)c1cccnc1)c1ccc(Cl)cc1 the results were PLK1 kinase inh -2.1, PLK1 PBD inh 15.6, Pyk2 oligo antag -0.18, PTPN22 act -3.5 and LYP inh 2 4.0.
Screening Nc1nnc(SCc2ccccc2F)n1-c1ccccc1 returned PLK1 kinase inh -0.5, PLK1 PBD inh -3.1, Pyk2 oligo antag -0.11, PTPN22 act 15.5 and LYP inh 2 -19.0.
Screening CCNc1nc(N)nc(Oc2ccc(OCCOc3ccc(Cl)cc3Cl)nn2)n1 returned PLK1 kinase inh 0.6, PLK1 PBD inh 14.1, Pyk2 oligo antag -0.3, PTPN22 act -1.4 and LYP inh 2 3.9.
CC(C)Cn1c(SCc2nnc(-c3cccs3)o2)nc(O)cc1=O was read as Pyk2 oligo antag 0.78.
Screening CC(CNCc1ccc2c(c1)OCO2)NCc1ccc2c(c1)OCO2 (stereo not given) returned PLK1 kinase inh 73.9*, PLK1 PBD inh -2.3, PLK1 confirm -13.0 and Plk1 interf -50.1.
O=C(COc1ccccc1)Nc1nnc(-c2ccc(Cl)s2)o1 was read as PLK1 kinase inh 72.3*, PLK1 PBD inh -1.3, PLK1 confirm -7.4 and Plk1 interf -53.7.
Screening Cc1cc(C)cc(OCC(O)CN2C(=O)NC(C)(C)C2=O)c1 (stereo not given) returned PLK1 kinase inh 71.6*, PLK1 PBD inh 13.1, PLK1 confirm -9.5 and Plk1 interf -59.1.
Screening O=C(O)CSc1nnc(-c2cccs2)n1-c1ccc(Cl)cc1 returned PLK1 kinase inh -11.9, PLK1 PBD inh -10.8, Pyk2 oligo antag 0.57, PTPN22 act -10.5 and LYP inh 2 5.8.
For CCOc1c(Br)ccc2c1sc1nc[nH]c(=O)c12 the results were PLK1 kinase inh 76.1*, PLK1 PBD inh -6.0, Pyk2 oligo antag 0.2, PTPN22 act -4.5, LYP inh 2 8.4, PLK1 confirm 68.3* and Plk1 interf -55.5.
CCOc1ccc(-c2nc(N)ncc2Oc2ccccc2Br)c(O)c1 was read as PLK1 kinase inh -7.1, PLK1 PBD inh 6.5, Pyk2 oligo antag -2.16, PTPN22 act -3.2 and LYP inh 2 2.1.
For O=C(NCc1ccc2c(c1)OCO2)c1ccc(CS(=O)(=O)c2ccc(Br)cc2)o1 the results were PLK1 kinase inh 76.2*, PLK1 PBD inh 16.8, PLK1 confirm -6.2 and Plk1 interf -46.5.
